The record followed here is the supplement of paper PMC10849652.

Targets with a hit are over-represented here; the source holds about 7,900 in all. About 0.6% of all pairs of compound and target were hits.

Holding throughout (assay): log2 fold change, soluble protein after heating vs DMSO (PISA); higher = thermal stabilisation; K562 cells, 10 uM, 30 min; active = over 0.2 and 3.5 SD of the protein, either way, in both replicates (recomputed)
Compound in assay [1]: CC1=NC(=CC=C1)C2=C(N=C(N2)C(C)(C)C)C3=CC4=NC=CN=C4C=C3
Summed up: (§1)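 K562 cells (2×10^6 cells/mL) were treated with 10 μM compound for 30 min, and aliquots were heated for 3 min over 48°C-58°C. Pooled aliquots were extracted in PBS with 0.5% NP-40 at 4°C, and the supernatant after 21,000xg for 90 min was measured by TMTpro 16plex LC-MS/MS with channel sums equalised. Reported thermal stability, relative to control samples and from duplicates, is a log2 fold change.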

Compound in the next assay: CCCCN(Cc1ccc(C(=O)NO)cc1)C(=O)Nc1ccccc1 [Nexturastat A]
The gist of the method:
as §1

Compound in a further assay: CCN(CCCOc1ccc2c(Nc3cc(CC(=O)Nc4cccc(F)c4)[nH]n3)ncnc2c1)CCOP(=O)(O)O [barasertib]
Summed up:
as §1

Compound in assay [2]: CC[C@H](C)N1C=C(C2=C(C=C(C=C21)C3=CN=C(C=C3)N4CCNCC4)C(=O)NCC5=C(C=C(NC5=O)C)C)C
Summed up: as §1

Compound in another assay: CC[C@H](C)[C@@H](C(=O)N[C@@H]([C@@H](C)O)C(=O)N[C@@H](CC(C)C)C(=O)[C@]1(CO1)C)NC(=O)[C@H]([C@@H](C)CC)N(C)C(=O)C [epoxomicin]
Summed up:
as §1

Compound in the next assay: CN(CCOC1=CC=C(C=C1)C[C@H]2C(=O)NC(=O)S2)C3=CC=CC=N3 (racemic) [rosiglitazone]
The gist of the method: as §1

Compound in assay [3]: CC[C@@H]1C(=O)N(C)c2cnc(Nc3ccc(C(=O)NC4CCN(C)CC4)cc3OC)nc2N1C1CCCC1
Summed up:
as §1

Compound in assay [4]: CC1=C(C=C(C=C1)NC(=O)C2=CC(=CC=C2)C(C)(C)C#N)NC3=CC4=C(C=C3)N=CN(C4=O)C
The gist of the method: as §1

Compound in a further assay: CCCS(=O)(=O)Nc1ccc(F)c(C(=O)c2c[nH]c3ncc(-c4ccc(Cl)cc4)cc23)c1F [vemurafenib]
The gist of the method: as §1

Compound in assay [5]: CCCc1cc(C)[nH]c(=O)c1CNC(=O)c1cc(-c2ccnc(N3CCN(C)CC3)c2)cc2c1cnn2C(C)C
Summed up: as §1

Compound in assay [6]: CCn1cc(-c2ccnc3[nH]c(-c4cccc(CN(C)C)c4)cc23)c(-c2ccc(NC(=O)N(C)C)cc2)n1
Summed up: as §1

Compound in assay [7]: CN(C)CC(=O)Nc1ccc2[nH]c(=O)c3ccccc3c2c1
The gist of the method: as §1

Compound in assay [8]: CN1C2=C(C3=C1C(=O)N(N=C3)CC4=CC(=CC=C4)N)SC(=C2)S(=O)C
The gist of the method:
as §1

Compound in assay [9]: CN1CCC(CNc2ccc3ncc(-c4cccc(OC(F)(F)F)c4)n3n2)CC1
Summed up:
as §1

Compound in assay [10]: CC1=CC=C(C=C1)SC2=C3C=C(SC3=CN=C2)C(=O)N
Summed up:
as §1

Compound in assay [11]: CCCS(=O)(=O)Nc1ccc(F)c(C(=O)c2c[nH]c3ncc(Cl)cc23)c1F
The gist of the method: as §1

Compound in the next assay: CC[C@@H]1C(=O)N(C)c2cnc(Nc3ccc(C(=O)N[C@H]4CC[C@H](N5CCN(CC6CC6)CC5)CC4)cc3OC)nc2N1C(C)C [volasertib]
Summed up:
as §1

Compound in the next assay: CCN(CC)Cc1ccc2cc(COC(=O)Nc3ccc(C(=O)NO)cc3)ccc2c1 [givinostat]
Summed up:
as §1

Compound in assay [12]: CCn1c(C(=O)N(C2CC2)C2CC2)cc2c3c(ncn3C)c(Nc3cc(C)n(C)n3)nc21
The gist of the method: as §1

Compound in assay [13]: CC1=C(C=C(C=C1)NC(=O)C2=CC(=CC=C2)N(C)C)NC(=O)C3=CC=C(C=C3)O
The gist of the method: as §1

UniProt P60903, sequence (P60903 whole entry, looked up): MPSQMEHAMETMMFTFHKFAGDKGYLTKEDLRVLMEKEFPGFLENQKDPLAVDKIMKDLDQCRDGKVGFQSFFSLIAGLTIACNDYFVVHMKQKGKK
UniProt Q8IZE3, sequence (Q8IZE3 whole entry, looked up): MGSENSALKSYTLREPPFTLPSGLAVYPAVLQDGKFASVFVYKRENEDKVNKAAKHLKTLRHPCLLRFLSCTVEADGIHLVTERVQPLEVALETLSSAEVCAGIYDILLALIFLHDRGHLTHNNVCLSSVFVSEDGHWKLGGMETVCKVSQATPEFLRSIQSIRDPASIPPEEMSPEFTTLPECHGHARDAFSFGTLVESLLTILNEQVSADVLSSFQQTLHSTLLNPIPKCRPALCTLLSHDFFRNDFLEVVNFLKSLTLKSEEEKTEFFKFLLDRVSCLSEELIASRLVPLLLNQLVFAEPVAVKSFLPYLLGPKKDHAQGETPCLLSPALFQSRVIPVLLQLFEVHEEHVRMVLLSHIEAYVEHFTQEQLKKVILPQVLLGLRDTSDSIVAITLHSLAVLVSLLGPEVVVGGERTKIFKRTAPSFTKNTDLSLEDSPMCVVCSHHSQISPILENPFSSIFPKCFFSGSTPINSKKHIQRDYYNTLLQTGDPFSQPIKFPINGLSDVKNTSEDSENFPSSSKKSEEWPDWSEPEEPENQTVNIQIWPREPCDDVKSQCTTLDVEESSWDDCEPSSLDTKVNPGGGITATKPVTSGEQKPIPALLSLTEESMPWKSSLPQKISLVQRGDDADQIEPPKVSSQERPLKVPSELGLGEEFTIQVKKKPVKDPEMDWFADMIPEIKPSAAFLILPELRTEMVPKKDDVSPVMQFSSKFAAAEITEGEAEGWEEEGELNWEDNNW
UniProt Q9H4P4, sequence (Q9H4P4 whole entry, looked up): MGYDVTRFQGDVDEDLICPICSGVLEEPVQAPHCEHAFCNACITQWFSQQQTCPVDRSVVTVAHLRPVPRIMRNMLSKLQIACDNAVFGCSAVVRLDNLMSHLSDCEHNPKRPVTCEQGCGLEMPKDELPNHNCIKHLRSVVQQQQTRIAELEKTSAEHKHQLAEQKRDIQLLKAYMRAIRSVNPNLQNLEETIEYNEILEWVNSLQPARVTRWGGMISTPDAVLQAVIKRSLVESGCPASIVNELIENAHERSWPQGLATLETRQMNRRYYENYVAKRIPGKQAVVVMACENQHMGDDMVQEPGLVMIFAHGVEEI
UniProt Q96NL6, sequence (Q96NL6 whole entry, looked up): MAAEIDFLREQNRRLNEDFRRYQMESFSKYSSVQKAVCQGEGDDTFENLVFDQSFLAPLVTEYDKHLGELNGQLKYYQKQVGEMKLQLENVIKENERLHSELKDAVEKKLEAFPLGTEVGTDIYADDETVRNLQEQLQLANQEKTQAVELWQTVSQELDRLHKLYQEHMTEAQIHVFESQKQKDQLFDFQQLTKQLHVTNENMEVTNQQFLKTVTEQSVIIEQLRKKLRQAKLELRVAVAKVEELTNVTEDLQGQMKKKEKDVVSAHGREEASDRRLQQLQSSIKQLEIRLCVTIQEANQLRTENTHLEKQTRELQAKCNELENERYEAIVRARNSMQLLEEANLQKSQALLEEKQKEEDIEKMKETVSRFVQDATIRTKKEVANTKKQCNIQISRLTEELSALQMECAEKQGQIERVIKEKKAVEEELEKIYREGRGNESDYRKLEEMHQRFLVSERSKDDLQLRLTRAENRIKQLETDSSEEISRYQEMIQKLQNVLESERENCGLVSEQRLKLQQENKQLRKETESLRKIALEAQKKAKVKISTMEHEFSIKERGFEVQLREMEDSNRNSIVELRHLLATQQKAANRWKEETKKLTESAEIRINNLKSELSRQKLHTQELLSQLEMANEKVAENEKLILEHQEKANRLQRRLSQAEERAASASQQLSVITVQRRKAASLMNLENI
UniProt P78332, sequence (P78332 whole entry, looked up): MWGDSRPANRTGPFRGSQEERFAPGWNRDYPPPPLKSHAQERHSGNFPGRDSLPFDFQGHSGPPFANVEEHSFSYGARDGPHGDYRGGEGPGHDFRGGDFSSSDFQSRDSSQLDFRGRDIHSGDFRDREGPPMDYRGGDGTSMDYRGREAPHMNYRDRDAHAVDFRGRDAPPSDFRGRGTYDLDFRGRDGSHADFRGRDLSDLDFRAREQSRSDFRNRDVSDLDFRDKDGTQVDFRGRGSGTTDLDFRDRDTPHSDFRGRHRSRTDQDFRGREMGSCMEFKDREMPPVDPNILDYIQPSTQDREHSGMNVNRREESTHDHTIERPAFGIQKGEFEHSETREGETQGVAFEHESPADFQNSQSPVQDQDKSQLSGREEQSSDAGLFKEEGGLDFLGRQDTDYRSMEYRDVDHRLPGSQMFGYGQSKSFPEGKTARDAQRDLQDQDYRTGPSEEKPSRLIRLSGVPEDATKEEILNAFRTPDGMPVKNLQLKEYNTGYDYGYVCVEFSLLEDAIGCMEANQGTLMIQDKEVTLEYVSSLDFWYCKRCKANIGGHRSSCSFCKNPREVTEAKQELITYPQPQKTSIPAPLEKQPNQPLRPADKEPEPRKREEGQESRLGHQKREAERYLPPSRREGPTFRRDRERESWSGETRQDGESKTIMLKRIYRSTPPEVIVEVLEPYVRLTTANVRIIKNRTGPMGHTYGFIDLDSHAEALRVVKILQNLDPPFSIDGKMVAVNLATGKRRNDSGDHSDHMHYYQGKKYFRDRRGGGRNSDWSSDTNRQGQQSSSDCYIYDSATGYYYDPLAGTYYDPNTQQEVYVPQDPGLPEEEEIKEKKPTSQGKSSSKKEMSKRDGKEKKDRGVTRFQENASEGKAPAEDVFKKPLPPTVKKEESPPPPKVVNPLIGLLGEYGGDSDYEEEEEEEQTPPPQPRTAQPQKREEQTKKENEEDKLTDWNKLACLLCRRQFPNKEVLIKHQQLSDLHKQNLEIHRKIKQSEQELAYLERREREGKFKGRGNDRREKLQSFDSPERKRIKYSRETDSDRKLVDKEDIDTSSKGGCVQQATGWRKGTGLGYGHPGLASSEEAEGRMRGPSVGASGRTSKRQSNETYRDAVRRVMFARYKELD
UniProt O75446, sequence (O75446 whole entry, looked up): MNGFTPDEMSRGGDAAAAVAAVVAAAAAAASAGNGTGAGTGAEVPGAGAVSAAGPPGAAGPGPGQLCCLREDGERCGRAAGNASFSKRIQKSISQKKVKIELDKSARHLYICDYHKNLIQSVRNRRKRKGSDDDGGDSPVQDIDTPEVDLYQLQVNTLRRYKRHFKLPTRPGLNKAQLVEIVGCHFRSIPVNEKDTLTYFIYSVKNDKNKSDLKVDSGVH
UniProt Q96GF1, sequence (Q96GF1 whole entry, looked up): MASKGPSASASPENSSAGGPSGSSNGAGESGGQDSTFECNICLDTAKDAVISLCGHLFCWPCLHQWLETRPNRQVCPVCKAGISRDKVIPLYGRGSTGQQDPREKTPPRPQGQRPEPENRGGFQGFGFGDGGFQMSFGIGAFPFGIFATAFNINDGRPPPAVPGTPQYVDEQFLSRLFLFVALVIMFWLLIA

Turning to SAFB2 (UniProt K7EQU4), the log2 fold change is 0.057 (inactive) in assay [1]; 0.111 (inactive) with Nexturastat A; 0.295 (inactive) with barasertib; -0.095 (inactive) in assay [2]; -0.11 (inactive) in the assay with epoxomicin; -0.269 (inactive) in the assay with rosiglitazone.

As to RNF41 (UniProt Q9H4P4), the log2 fold change was -0.15 (inactive) with barasertib, 0.044 (inactive) in assay [3] and -0.073 (inactive) with rosiglitazone.

Turning to SCLT1 (UniProt Q96NL6), the log2 fold change in assay [4] was -0.057 (inactive); in assay [1], -0.161 (inactive); in the assay with vemurafenib, 0.045 (inactive); in [5], 0.01 (inactive); with barasertib it was 0.049 (inactive); in assay [2], -0.066 (inactive). The log2 fold change is -0.116 (inactive) in [6]; -0.013 (inactive) in [7]; 0.01 (inactive) in the assay with rosiglitazone; -0.089 (inactive) in assay [8]; -0.029 (inactive) in assay [9].

For the target S100A10 (UniProt P60903), the log2 fold change is 0.128 (inactive) in assay [4]; 0.181 (inactive) in [10]; -0.086 (inactive) in assay [11]; 0.113 (inactive) with barasertib; 0.284 (inactive) in [3]; -0.048 (inactive) with volasertib. Further, the log2 fold change in assay [2] is 0.145 (inactive); in assay [6] it was -0.056 (inactive); in the assay with rosiglitazone, -0.094 (inactive); in assay [9], -0.026 (inactive).

As to SAP30 (UniProt O75446), the log2 fold change in assay [4] is -0.292 (inactive); in [10] it was -0.078 (inactive); in [1] it was -0.164 (inactive); with Nexturastat A, 0.025 (inactive); with vemurafenib, 0.04 (inactive); in assay [11] it was -0.157 (inactive). Also, the log2 fold change was 0.037 (inactive) in assay [5]; 0.019 (inactive) with givinostat; 0.042 (inactive) with volasertib; -0.039 (inactive) in assay [2]; -0.109 (inactive) with epoxomicin; 0.115 (inactive) in assay [12]. Also, the log2 fold change in [6] is -0.051 (inactive); in assay [7] it was 0.013 (inactive); in assay [8], 0.175 (inactive); in assay [9] it was 0.064 (inactive).

As to RBM6 (UniProt P78332), the log2 fold change in [4] is -0.009 (inactive); in assay [10] it was -0.056 (inactive); in [1], 0.092 (inactive); in assay [11], 0.031 (inactive); in assay [5], -0.079 (inactive); in the assay with volasertib it was -0.148 (inactive). The log2 fold change in assay [2] was 0.094 (inactive); in [6], 0.148 (inactive); in [8], 0.109 (inactive); in assay [9], 0.175 (inactive).

Consider RNF185 (UniProt Q96GF1), for which the log2 fold change is -0.055 (inactive) in assay [13]; -0.074 (inactive) in [10]; 0.009 (inactive) with vemurafenib; 0.1 (inactive) in [11]; -0.081 (inactive) in assay [5]; -0.013 (inactive) in the assay with givinostat. Further, the log2 fold change in the assay with barasertib is 0.055 (inactive); in [3] it was -0.041 (inactive); with volasertib, -0.101 (inactive); in assay [2] it was -0.06 (inactive); in [12], 0.02 (inactive); in [6], -0.003 (inactive). The log2 fold change in assay [7] was 0.028 (inactive); with rosiglitazone, -0.075 (inactive); in [9], 0.09 (inactive).

On to SCYL3 isoform 2 (UniProt Q8IZE3), for which the log2 fold change is -0.061 (inactive) in [13]; -0.002 (inactive) in assay [10]; 0.005 (inactive) in assay [1]; 0.004 (inactive) in the assay with Nexturastat A; 0.008 (inactive) in the assay with vemurafenib; 0.022 (inactive) in assay [11]. Also, the log2 fold change in assay [5] is -0.01 (inactive); in the assay with givinostat, 0.012 (inactive); in the assay with barasertib, -0.012 (inactive); in assay [3], -0.114 (inactive); with volasertib it was -0.327 (active); in [2], 0.047 (inactive). Further, the log2 fold change is 0.058 (inactive) with epoxomicin; 0.034 (inactive) in assay [12]; -0.101 (inactive) in assay [6]; -0.021 (inactive) in assay [7]; -0.012 (inactive) with rosiglitazone; -0.05 (inactive) in [8]. In assay [9], the log2 fold change was -0.015 (inactive).
